Data: PubChem BioAssay (Tox21)
Inconclusive results are not listed. Where a structure was tested more than once in an assay, its records may differ in their call. Active and inactive are the calls of the source. Calls come from the whole dose curve; as a rule, active = well fitted activation curve with a large enough effect in the repeat runs; inconclusive = weak or mixed curves; inactive = flat fitted curve, though single readings scatter.
% is set by controls: 0 for no effect and ±100 for the full control effect; potency is the fitted concentration of half-maximal effect.

Assay: A CellTox Green Cytotoxicity Assay to monitor cytotoxicity in HepG2 cells - 8 hour (AID 1224890); note: nearly all actives have a fitted effect of over 45% in size
Conditions: CellTox Green fluorescence; series mostly up to 76.8 µM; cytotoxicity increase: at the top concentration
Description: National Center for Advancing Translational Sciences [NCATS]
NIH Chemical Genomics Center [NCGC]
U.S. Environmental Protection Agency [EPA]
National Institutes of Environmental Health Sciences [NIEHS]
National Toxicology Program [NTP]
Cell-based models are critical for drug discovery. Determining the natural cytotoxic effects resulting from test compounds is an essential research activity. A CellTox Green Cytotoxicity Assay to monitor cytotoxicity in real time of continues cell culture during 40 hours of the compound treatment was used to screen Tox21 10K library compounds in HepG2 cells. CellTox Green Cytotoxicity Assay is a nonlytic, homogeneous, biofluorescent method to measure cytotoxicity in cell culture after experimental manipulation. The assay system uses a proprietary asymmetric cyanine dye that is excluded from viable cells but preferentially stains the dead cell's DNA. […] Viable cells produce no appreciable increases in fluorescence. Therefore, the fluorescence signal produced by the binding interaction with dead cell DNA is proportional to cytotoxicity.
The mixture of HepG2 cell suspension and reagents were dispensed at 600cells/6 ul/well in 1536-well tissue culture treated black solid bottom plates using a Multidrop dispenser. After the assay plates were incubated at a 37 C/5% CO2 incubator for 5 hours, 23 nL of compounds dissolved in DMSO, positive and negative controls was transferred to the assay plate by a pintool work station. The plates were incubated at 37 C for 40 hours. The fluorescence intensity were measured at 0h, 8h, 16h, 24h, 32h and 40h time points using ViewLux plate reader during compound treatment.
With `CC(C)[C@H](C(=O)O[C@H](C#N)c1cccc(Oc2ccccc2)c1)c1ccc(Cl)cc1` the “cytotoxicity increase” value was -3.69% (inactive).
In the case of `CC(C)C(=O)Cl`, the “cytotoxicity increase” value was -7.89% (inactive).
In the case of `Nc1ccccc1C(=O)OC/C=C/c1ccccc1`, the “cytotoxicity increase” value was -4.5% (inactive).
With `N#CC(Cl)Cl` the Potency was 1.51 µM (active).
For `C[As+](C)(C)CC(=O)[O-]`, the “cytotoxicity increase” value was -0.448% (inactive).
For `N#Cc1ccccc1N`, the “cytotoxicity increase” value was -0.389% (inactive).
With `ClC1=C(Cl)[C@]2(Cl)[C@@H]3[C@@H]4C[C@@H]([C@H]5O[C@@H]45)[C@@H]3[C@@]1(Cl)C2(Cl)Cl` the Potency was 49 µM (active).
For `O=c1[nH]c2ccccc2n1C1CCN(CCCC(c2ccc(F)cc2)c2ccc(F)cc2)CC1`, the Potency was 54.9 µM (active) and inactive.
With `CC1(C)CN=C(NN=C(/C=C/c2ccc(C(F)(F)F)cc2)/C=C/c2ccc(C(F)(F)F)cc2)NC1` the Potency was 34.7 µM (active).
For `CNC(C)Cc1ccc2c(c1)OCO2` (stereo not given), the “cytotoxicity increase” value was -8.46% (inactive).
In the case of `O=C/C(Cl)=C(/Cl)C(=O)O`, the Potency was “inactive”.
With `O=c1ssc(Cl)c1Cl` the Potency was 24.5 µM (active).
For `COc1ccc(OC)c(CC(C)N)c1` (stereo not given), the “cytotoxicity increase” value was -0.183% (inactive).
With `Clc1ccc(C(c2ccccc2Cl)C(Cl)(Cl)Cl)cc1` (stereo not given) the Potency was “inactive”.
For `Cc1cc(N=Nc2ccccc2C)ccc1N`, the Potency was “inactive”.
With `CN(C)S(=O)(=O)N(SC(F)(Cl)Cl)c1ccccc1` the “cytotoxicity increase” value was 7.82% (inactive).
In the case of `Clc1ccc(C(Cl)(Cl)Cl)c(Cl)c1`, the “cytotoxicity increase” value was 5.88% (inactive).
In the case of `[Hg+2].[I-].[I-]`, the Potency was 15.5 µM (active).
For `CC(C)C1CCC(Cc2ccc(Cl)cc2)C1(O)Cn1cncn1` (stereo not given), the Potency was 54.4 µM (active).
For `N#CCCSCCC#N`, the “cytotoxicity increase” value was 9.13% (inactive).
In the case of `O=c1c(C2CC(c3ccc(-c4ccc(Br)cc4)cc3)Cc3ccccc32)c(O)sc2ccccc12` (stereo not given), the “cytotoxicity increase” value was -5.09% [at 35.3 µM] (inactive).
For `Cc1cccc(OP(=O)(Oc2cccc(C)c2)Oc2cccc(C)c2)c1`, the “cytotoxicity increase” value was -5.94% (inactive).
In the case of `O=C(CBr)c1ccc(O)cc1`, the “cytotoxicity increase” value was -0.694% (inactive).
With `c1ccc2cc3c(cc2c1)-c1cccc2cccc-3c12` the “cytotoxicity increase” value was -9.99% (inactive).
With `Oc1ccc(C(c2ccc(O)cc2)(C(F)(F)F)C(F)(F)F)cc1` the “cytotoxicity increase” value was 11.7% (inactive).
With `Nc1ccc([N+](=O)[O-])cc1Cl` the “cytotoxicity increase” value was 1.59% (inactive).
For `CC(C)(O)c1cnn2c(-c3ccc(F)c(-c4c(F)cccc4C#N)c3)cnc2n1`, the “cytotoxicity increase” value was 12.9% (inactive).
In the case of `O=C(CCCN1CCC2(CC1)C(=O)NCN2c1ccccc1)c1ccc(F)cc1`, the “cytotoxicity increase” value was -5.85% [at 35.3 µM] (inactive).
In the case of `Clc1ccc(CSC(Cn2ccnc2)c2ccc(Cl)cc2Cl)cc1` (stereo not given), the “cytotoxicity increase” value was 2.1% [at 35.3 µM] (inactive).
For `O=C1c2ccccc2C(=O)C1C(=O)C(c1ccccc1)c1ccc(Cl)cc1` (stereo not given), the Potency was 49 µM (active).
In the case of `CC[C@H]1C[C@@H]2C[C@H]3c4[nH]c5ccc(OC)cc5c4CCN(C2)[C@@H]13`, the “cytotoxicity increase” value was -14.2% (inactive).
For `CC(C)CCCCCCCOP(=O)(Oc1ccccc1)Oc1ccccc1`, the “cytotoxicity increase” value was 0.428% (inactive).
For `[Cl][Sn]([c]1ccccc1)([c]1ccccc1)[c]1ccccc1`, the Potency was 9.28 µM (active).
With `CC(C)CC(C)Nc1ccc(Nc2ccccc2)cc1` (stereo not given) the “cytotoxicity increase” value was -10.6% (inactive).
For `CC(C)(C)c1ccc(CSc2cnn(C(C)(C)C)c(=O)c2Cl)cc1`, the “cytotoxicity increase” value was -2.65% (inactive).
With `CC(C)Oc1cccc(NC(=O)c2ccccc2C(F)(F)F)c1` the Potency was 49 µM (active).
For `S=C=Nc1cccc2ccccc12`, the “cytotoxicity increase” value was 3.78% (inactive).
With `CCOP(=O)(NC(C)C)Oc1ccc(SC)c(C)c1` (stereo not given) the “cytotoxicity increase” value was 2.31% (inactive).
With `CCOP(=S)(OCC)SCS(=O)(=O)CC` the “cytotoxicity increase” value was -2.37% (inactive).
In the case of `Oc1cc(Cl)c(Cl)c(Cl)c1`, the “cytotoxicity increase” value was 4.44% (inactive).
